Holding throughout (assay): DAPPL (digital affinity profiling via proximity ligation, sequencing); 10 mM Tris-HCl pH 7.5, 50 mM NaCl, 1 mM DTT, 4% glycerol, room temperature, 30 min; GST-TFs on glutathione beads, 16-mer random dsDNA library, 0.1% formaldehyde crosslink after washing; high values mean tight binding
Common to all, as to conditions: protein: recombinant; tags: N-terminal GST; dsDNA, one strand shown

Assay [1] addresses T1, FLI1 (Homo sapiens, UniProt Q01543 1-452).
T1 sequence: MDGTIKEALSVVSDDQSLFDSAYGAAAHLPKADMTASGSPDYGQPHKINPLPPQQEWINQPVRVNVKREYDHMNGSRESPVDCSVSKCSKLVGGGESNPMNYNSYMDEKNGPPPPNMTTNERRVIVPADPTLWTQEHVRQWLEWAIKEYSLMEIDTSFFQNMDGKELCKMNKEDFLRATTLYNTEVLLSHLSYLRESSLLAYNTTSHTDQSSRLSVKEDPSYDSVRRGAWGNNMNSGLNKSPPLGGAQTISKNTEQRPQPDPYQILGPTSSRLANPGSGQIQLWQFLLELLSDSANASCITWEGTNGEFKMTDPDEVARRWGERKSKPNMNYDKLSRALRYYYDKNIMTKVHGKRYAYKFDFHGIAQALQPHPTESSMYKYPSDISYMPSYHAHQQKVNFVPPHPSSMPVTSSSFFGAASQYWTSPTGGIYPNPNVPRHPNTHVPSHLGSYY
A digest of the protocol: (§1)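 After expression in yeast as GST fusions, human transcription factors were bound to glutathione beads, DNA-barcoded and mixed with a tag-only sample. The pools were incubated with 200 nmole of a 16-mer random double-stranded DNA library in Tris/NaCl/DTT/glycerol buffer (30 min, room temperature), washed and crosslinked with 0.1% formaldehyde. Proximity ligation with BsaI/T4 ligase ran for 1 h at 37 °C, before PCR amplification and sequencing on an Illumina NextSeq500. Binding signal is a hexamer's read frequency for a factor divided by its frequency for the tag-only sample.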

For assay [2], the target named is T2, ELK1 (Homo sapiens, UniProt P19419 1-428).
T2 sequence: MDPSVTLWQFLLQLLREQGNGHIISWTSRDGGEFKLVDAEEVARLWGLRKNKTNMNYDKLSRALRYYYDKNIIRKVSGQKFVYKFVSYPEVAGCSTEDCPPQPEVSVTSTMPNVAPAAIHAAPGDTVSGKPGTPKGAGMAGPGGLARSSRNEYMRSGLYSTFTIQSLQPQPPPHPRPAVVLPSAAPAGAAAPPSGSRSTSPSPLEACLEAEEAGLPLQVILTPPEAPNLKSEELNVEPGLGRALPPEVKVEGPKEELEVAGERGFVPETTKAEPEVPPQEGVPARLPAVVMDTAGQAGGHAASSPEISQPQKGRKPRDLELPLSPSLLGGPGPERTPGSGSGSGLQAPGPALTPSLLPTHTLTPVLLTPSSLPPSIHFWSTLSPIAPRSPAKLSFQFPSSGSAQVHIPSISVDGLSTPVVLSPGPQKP
A digest of the protocol: as §1

Assay [3] has as its target T3, GABPA (Homo sapiens, UniProt Q06546 1-454).
T3 sequence: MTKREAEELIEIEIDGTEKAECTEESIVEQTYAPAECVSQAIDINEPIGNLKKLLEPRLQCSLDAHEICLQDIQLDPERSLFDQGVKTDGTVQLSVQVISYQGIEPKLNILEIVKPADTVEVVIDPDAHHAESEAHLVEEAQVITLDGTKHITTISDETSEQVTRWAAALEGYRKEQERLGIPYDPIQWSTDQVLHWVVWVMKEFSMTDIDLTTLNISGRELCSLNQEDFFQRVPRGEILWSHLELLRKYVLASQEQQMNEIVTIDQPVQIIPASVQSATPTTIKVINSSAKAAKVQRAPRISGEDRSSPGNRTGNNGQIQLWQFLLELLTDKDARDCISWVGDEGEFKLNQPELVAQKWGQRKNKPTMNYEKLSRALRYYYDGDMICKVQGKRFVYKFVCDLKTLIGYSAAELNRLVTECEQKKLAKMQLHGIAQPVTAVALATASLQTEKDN
In outline:
as §1

Assay [4] has as its target T4, EHF (Homo sapiens, UniProt Q9NZC4 1-300).
T4 sequence: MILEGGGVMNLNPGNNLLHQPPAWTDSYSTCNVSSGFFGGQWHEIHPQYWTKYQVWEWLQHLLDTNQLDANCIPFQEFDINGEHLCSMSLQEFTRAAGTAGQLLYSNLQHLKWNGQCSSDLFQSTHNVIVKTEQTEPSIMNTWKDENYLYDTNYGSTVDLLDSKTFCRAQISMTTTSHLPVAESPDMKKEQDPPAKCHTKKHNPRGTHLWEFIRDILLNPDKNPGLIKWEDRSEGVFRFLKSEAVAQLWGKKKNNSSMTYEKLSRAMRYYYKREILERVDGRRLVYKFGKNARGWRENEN
A digest of the protocol: as §1

Assay [5] concerns the target SPI1 (Homo sapiens, UniProt P17947 1-270). In outline:
as §1

Assay [6] concerns the target SPIB (Homo sapiens, UniProt Q01892 1-262). In outline: as §1
In assay [7] the target is T5, ELK3 (Homo sapiens, UniProt P41970 1-407).
T5 sequence: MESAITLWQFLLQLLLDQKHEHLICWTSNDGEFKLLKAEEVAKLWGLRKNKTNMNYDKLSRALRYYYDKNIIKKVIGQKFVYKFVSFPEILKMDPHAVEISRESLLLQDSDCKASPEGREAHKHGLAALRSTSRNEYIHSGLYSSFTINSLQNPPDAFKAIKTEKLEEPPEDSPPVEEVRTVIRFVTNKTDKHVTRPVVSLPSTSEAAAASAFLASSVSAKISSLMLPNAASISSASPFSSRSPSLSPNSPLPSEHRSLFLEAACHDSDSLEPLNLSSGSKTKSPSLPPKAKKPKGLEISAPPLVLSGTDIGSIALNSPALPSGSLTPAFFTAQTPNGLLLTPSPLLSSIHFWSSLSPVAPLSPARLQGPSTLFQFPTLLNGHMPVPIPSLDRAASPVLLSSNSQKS
A digest of the protocol:
as §1

Assay [8] addresses ETV5 (Homo sapiens, UniProt P41161 1-510). In outline: as §1
Assay [9] addresses T6, SPIC (Homo sapiens, UniProt Q8N5J4 1-248).
T6 sequence: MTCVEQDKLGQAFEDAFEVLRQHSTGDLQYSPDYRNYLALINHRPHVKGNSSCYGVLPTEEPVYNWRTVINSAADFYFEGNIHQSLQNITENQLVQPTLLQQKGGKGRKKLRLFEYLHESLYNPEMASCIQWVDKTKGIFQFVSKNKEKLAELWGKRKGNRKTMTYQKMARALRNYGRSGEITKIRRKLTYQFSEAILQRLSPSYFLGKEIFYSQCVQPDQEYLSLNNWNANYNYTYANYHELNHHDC
A digest of the protocol: as §1

Assay [10] has as its target ELF4 (Homo sapiens, UniProt Q99607 1-663). A digest of the protocol: as §1
The target in assay [11] is ETV1 (Homo sapiens, UniProt P50549 1-477). In outline:
as §1

The target of assay [12] is T7, ERF (Homo sapiens, UniProt P50548 1-548).
T7 sequence: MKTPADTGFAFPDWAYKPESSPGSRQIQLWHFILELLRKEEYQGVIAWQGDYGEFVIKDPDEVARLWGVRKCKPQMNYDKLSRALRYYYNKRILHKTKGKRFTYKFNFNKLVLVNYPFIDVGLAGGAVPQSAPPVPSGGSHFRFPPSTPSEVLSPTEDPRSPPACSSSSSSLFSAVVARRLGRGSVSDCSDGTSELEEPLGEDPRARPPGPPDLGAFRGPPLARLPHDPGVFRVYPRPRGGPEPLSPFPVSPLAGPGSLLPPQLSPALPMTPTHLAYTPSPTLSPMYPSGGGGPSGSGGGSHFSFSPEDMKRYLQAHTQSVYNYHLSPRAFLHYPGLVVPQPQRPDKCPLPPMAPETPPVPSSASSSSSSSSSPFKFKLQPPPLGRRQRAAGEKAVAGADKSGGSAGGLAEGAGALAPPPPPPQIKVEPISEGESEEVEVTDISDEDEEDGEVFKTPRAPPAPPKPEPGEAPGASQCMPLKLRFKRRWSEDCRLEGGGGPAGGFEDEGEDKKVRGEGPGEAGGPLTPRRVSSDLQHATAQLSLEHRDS
In outline: as §1

Assay [13] has as its target T8, ETV3L (Homo sapiens, UniProt Q6ZN32 1-361).
T8 sequence: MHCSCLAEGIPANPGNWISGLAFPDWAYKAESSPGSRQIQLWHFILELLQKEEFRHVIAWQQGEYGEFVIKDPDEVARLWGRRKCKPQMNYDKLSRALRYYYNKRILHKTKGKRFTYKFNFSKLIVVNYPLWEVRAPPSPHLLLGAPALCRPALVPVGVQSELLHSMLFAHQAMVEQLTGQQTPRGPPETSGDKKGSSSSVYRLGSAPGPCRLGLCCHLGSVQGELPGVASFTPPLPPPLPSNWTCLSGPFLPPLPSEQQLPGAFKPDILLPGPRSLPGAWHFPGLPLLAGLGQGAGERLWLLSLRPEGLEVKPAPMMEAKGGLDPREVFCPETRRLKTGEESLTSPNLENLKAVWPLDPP
A digest of the protocol:
as §1

The target of assay [14] is T9, ETV3 (Homo sapiens, UniProt P41162-2 1-143).
T9 sequence: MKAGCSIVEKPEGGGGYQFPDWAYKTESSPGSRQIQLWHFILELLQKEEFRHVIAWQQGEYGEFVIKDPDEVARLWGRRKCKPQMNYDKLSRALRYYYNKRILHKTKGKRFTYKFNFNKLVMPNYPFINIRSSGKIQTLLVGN
A digest of the protocol: as §1

Assay [15] deals with ETV6 (Homo sapiens, UniProt P41212 1-452). In outline: as §1
Chain of ETV6 (P41212 whole entry): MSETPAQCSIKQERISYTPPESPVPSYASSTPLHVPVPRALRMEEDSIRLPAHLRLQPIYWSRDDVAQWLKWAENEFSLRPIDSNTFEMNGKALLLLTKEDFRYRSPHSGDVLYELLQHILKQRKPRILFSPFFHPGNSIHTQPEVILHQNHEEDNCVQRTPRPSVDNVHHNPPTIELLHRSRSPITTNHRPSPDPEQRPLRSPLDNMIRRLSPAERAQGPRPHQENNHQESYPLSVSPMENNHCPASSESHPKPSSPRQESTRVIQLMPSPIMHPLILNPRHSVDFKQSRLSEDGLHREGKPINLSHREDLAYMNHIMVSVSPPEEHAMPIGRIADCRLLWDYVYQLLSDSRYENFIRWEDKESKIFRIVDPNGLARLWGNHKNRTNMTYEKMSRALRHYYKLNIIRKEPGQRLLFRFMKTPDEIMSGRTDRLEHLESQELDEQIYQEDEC

Chain of ETV1 (P50549 whole entry): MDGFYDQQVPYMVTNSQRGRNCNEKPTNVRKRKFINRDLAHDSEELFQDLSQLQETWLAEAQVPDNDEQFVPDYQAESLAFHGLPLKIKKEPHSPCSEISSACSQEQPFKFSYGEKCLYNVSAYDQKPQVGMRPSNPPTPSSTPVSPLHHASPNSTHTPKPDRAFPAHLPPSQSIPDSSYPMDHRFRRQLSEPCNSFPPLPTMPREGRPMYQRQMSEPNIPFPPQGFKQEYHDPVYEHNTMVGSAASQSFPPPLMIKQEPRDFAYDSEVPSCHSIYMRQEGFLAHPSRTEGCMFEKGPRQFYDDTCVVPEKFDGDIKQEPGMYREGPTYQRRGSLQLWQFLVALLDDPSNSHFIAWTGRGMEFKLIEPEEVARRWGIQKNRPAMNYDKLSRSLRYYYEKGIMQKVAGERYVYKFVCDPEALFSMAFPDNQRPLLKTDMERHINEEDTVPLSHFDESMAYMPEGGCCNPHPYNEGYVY
Chain of ELF4 (Q99607 whole entry): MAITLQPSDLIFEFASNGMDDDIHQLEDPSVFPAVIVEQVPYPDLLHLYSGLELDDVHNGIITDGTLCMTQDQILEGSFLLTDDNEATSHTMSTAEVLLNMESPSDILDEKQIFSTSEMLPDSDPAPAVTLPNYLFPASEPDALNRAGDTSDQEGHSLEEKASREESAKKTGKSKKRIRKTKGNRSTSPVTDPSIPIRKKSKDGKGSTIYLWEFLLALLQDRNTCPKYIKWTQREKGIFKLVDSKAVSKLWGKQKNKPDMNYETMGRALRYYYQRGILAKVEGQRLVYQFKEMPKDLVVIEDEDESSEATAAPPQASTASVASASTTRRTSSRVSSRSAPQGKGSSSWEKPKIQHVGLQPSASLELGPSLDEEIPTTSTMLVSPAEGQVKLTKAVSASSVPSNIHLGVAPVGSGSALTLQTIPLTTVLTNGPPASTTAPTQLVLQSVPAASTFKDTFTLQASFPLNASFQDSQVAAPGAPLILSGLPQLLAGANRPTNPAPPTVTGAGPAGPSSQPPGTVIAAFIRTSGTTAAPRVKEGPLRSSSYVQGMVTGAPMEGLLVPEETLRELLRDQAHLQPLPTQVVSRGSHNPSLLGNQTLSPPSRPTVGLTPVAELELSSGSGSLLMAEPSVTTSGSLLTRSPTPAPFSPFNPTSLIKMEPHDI
Chain of ETV5 (P41161 whole entry): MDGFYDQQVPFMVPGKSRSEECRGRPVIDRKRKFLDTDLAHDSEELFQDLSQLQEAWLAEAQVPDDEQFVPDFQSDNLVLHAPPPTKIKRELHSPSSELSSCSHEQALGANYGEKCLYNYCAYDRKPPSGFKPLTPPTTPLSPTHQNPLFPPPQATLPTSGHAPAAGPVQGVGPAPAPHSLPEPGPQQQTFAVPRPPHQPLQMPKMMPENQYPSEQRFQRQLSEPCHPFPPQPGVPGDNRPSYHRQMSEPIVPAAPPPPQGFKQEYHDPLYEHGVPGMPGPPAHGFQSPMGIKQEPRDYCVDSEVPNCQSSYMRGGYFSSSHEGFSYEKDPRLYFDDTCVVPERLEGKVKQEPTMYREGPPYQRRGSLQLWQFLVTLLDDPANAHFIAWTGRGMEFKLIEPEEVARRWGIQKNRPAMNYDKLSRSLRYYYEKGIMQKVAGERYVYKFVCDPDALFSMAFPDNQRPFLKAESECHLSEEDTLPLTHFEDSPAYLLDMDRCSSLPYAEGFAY
Chain of SPIB (Q01892 whole entry): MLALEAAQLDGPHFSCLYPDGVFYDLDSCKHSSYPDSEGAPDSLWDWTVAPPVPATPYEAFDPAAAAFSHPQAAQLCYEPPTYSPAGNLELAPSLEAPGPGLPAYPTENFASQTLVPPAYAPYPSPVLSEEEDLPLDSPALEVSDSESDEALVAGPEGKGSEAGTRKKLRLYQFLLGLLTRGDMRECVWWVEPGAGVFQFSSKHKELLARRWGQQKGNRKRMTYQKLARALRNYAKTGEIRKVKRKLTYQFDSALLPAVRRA

Take GCGCGC: the binding signal was 1 fold enrichment (6-mer frequency, TF over GST control) in assay [1]; 1.11 fold enrichment (6-mer frequency, TF over GST control) in [2]; 1.05 fold enrichment (6-mer frequency, TF over GST control) in assay [3]; 1.06 fold enrichment (6-mer frequency, TF over GST control) in [4]; 1.05 fold enrichment (6-mer frequency, TF over GST control) in assay [5]; 1.18 fold enrichment (6-mer frequency, TF over GST control) in [6]. In addition, the binding signal in [7] was 1.01 fold enrichment (6-mer frequency, TF over GST control); in assay [8], 1.08 fold enrichment (6-mer frequency, TF over GST control); in [9] it was 1.15 fold enrichment (6-mer frequency, TF over GST control); in assay [10], 1.08 fold enrichment (6-mer frequency, TF over GST control); in [11] it was 1.09 fold enrichment (6-mer frequency, TF over GST control); in assay [12], 1.22 fold enrichment (6-mer frequency, TF over GST control). The binding signal in [13] was 1 fold enrichment (6-mer frequency, TF over GST control); in [14], 1.02 fold enrichment (6-mer frequency, TF over GST control); in assay [15] it was 1.03 fold enrichment (6-mer frequency, TF over GST control).

Source of the values: publication PMC7862700, “An all-to-all approach to the identification of sequence-specific readers for epigenetic DNA modifications on cytosine”.
